The nature of test [1]: antimalarial activity against Dd2 strain (AID 2302;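 active = growth inhibition above 50% at the single 2 µM test dose, taken to imply half-maximal potency below 2 µM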;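 also: 0% = DMSO untreated growth and 100% = chloroquine plus artemisinin killed control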). The conditions noted are these: P. falciparum Dd2 in RBCs, LDH growth readout, 72 h; at 2 µM; stronger effect = higher value.
Test [2] in a line: human hepatoma cell viability loss – ATP luminescence, cytotoxicity control for P. falciparum antimalarial project, primary screen (AID 2303;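 active = inhibition above 50%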;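 also: 0% = DMSO wells and 100% = digitonin-killed cells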). The conditions noted are these: HepG2 viability, 24-48 h, at 10 µM, stronger effect = higher value.
For test [3], the target named is L-lactate dehydrogenase (Plasmodium falciparum (isolate CDC / Honduras)) (UniProt Q27743). The test is described as follows: PfLDH activity inhibition – cell lysate, 3D7 strain, counter-screen for P. falciparum growth inhibition project (AID 2304).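 Also: 0% = vehicle and 100% = reference inhibitor.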 The settings on record: P. falciparum 3D7 crude extract, LDH APAD/NBT absorbance; at 2 µM; stronger effect = higher value.
A short description of test [4]: inhibition of 3D7 malaria parasite growth – strain 3D7 (AID 2306).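 Also: 0% = DMSO wells and 100% = chloroquine plus artemisinin control wells.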 The settings on record: P. falciparum 3D7 erythrocytic growth, LDH absorbance, 72 h; at 2 µM; stronger effect = higher value.
The target in test [5] is Calcium-dependent protein kinase 1 (Plasmodium falciparum (isolate 3D7)) (UniProt P62344). The test is described as follows: PfCDPK1 kinase inhibitors, biochemical, TCAMS library (AID 1159585; cut-off not given, nearly all actives have IC50 up to about 0.98 µM;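 also: inhibitors leave more ATP so luminescence rises with inhibition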). The conditions noted are these: recombinant PfCDPK1, Kinase-Glo ATP depletion luminescence. (In Kinase-Glo more light means more ATP remaining.)
Test [6] deals with Plasmodium falciparum protein kinase 6 (PK6, PF3D7_1337100) (UniProt Q8IDW1). The test is described as follows: PfPK6 kinase inhibitors, biochemical, TCAMS library (AID 1159586). The settings on record: recombinant PfPK6, Kinase-Glo ATP depletion luminescence.
Test [7] addresses Protein kinase 7 (PK7), Plasmodium falciparum 3D7 (PF3D7_0213400) (UniProt Q7YTF7). The test is described as follows: inhibition of Plasmodium PK7 catalytic activity – biochemical, TCAMS antimalarial set, Kinase-Glo luminescence (AID 1159587). The conditions noted are these: recombinant PfPK7, Kinase-Glo ATP depletion luminescence.
The target in test [8] is Calcium-dependent protein kinase 4 (Plasmodium falciparum (isolate 3D7)) (UniProt Q8IBS5). The test can be described thus: PfCDPK4 kinase inhibitors, biochemical, TCAMS library (AID 1159588; cut-off not given, nearly all actives have IC50 up to about 0.91 µM). The settings on record: recombinant PfCDPK4, Kinase-Glo ATP depletion luminescence.

A number with no mark means an inactive call. For some assays here: Entries with a potency or affinity are not part of this list. The source made the active and inactive calls. Unless noted, no rule for the calls is given here.

Sequence of Calcium-dependent protein kinase 1 (Plasmodium falciparum (isolate 3D7)) (P62344 whole entry, looked up): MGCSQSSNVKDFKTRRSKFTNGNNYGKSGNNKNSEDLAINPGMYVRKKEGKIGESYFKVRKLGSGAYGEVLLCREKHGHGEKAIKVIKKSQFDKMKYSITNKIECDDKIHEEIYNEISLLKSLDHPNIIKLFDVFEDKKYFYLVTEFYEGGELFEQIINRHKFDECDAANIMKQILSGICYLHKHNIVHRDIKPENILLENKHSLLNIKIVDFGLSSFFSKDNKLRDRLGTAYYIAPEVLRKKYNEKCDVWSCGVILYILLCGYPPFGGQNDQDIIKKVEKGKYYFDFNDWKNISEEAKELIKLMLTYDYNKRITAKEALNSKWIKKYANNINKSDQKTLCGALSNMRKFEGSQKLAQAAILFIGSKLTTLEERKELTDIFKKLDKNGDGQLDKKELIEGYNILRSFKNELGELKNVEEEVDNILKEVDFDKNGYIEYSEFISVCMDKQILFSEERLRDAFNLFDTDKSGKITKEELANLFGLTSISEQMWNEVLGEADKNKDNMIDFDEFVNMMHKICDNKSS
Sequence of Plasmodium falciparum protein kinase 6 (PK6, PF3D7_1337100) (Q8IDW1 1-305): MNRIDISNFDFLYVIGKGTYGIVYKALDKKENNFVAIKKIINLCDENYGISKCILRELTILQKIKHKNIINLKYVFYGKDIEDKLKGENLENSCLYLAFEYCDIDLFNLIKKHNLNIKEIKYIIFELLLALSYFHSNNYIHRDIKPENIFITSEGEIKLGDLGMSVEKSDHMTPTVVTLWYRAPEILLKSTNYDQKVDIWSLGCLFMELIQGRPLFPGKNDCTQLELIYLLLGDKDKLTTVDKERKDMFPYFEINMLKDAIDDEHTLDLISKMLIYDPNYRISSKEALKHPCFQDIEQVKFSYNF
Sequence of Protein kinase 7 (PK7), Plasmodium falciparum 3D7 (PF3D7_0213400) (Q7YTF7 1-343): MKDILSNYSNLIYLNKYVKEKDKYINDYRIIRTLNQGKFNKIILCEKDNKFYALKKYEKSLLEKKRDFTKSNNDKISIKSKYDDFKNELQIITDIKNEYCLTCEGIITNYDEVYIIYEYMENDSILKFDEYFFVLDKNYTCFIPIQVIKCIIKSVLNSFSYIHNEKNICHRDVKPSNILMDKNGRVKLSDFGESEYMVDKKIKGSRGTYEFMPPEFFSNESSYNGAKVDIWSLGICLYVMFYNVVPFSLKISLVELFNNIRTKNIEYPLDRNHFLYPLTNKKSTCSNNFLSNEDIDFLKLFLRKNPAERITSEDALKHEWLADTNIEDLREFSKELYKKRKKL
Sequence of Calcium-dependent protein kinase 4 (Plasmodium falciparum (isolate 3D7)) (Q8IBS5 whole entry, looked up): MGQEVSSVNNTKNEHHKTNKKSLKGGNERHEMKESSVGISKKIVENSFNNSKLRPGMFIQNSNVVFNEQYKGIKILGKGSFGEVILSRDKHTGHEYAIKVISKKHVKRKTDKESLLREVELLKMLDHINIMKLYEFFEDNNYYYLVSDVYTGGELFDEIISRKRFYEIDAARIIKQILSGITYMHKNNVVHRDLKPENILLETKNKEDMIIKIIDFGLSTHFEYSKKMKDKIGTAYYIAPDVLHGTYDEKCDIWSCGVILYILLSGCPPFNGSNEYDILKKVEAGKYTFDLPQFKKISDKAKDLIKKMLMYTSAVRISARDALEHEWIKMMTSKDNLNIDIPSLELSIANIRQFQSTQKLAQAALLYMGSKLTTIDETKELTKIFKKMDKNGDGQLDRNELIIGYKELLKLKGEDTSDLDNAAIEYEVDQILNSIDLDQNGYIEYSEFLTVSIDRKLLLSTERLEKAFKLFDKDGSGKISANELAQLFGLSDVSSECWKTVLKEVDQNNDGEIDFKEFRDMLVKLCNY
Sequence of L-lactate dehydrogenase (Plasmodium falciparum (isolate CDC / Honduras)) (Q27743 whole entry, looked up): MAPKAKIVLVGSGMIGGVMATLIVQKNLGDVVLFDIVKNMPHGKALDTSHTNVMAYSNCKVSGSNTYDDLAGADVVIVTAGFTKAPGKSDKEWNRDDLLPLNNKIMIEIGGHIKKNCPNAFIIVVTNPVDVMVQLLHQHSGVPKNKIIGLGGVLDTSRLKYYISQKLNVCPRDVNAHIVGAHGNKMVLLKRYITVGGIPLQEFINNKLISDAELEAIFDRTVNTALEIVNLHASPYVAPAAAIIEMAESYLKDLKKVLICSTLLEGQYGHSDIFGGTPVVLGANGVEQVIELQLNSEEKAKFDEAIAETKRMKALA

As to `O=C(c1cc(C(=O)Nc2ccccc2)c(=O)n(-c2ccccc2)c1)c1cc(Cl)ccc1O`, the growth inhibition in test [1] is 95% (active); in test [4], 100% (active). The inhibition (usually the drop in the measured response relative to a control, in per cent) in test [2] is 9%; in test [3], -1%. The result in test [5], in test [6], in test [7] and in test [8] was inactive.

Consider `CN1C(=C2SC(=Nc3ccc4ncccc4c3)N(Cc3ccccc3)C2=O)Sc2ccc(Cl)cc21`, for which the figures for the growth inhibition in test [1] and in test [4] were 75% (active) and 99% (active), respectively. In addition, the inhibition in test [2] was 4%; in test [3], -2%. In addition, the result in test [5], in test [6], in test [7] and in test [8] was inactive.

On to `Fc1cccc(Cl)c1-c1nc(NCCC(c2ccccc2)c2ccccc2)no1`, for which the growth inhibition in test [1] was 87% (active); in test [4], 99% (active). Further, the inhibition is 4% in test [2] and -3% in test [3]. Moreover, the result in test [5], in test [6], in test [7] and in test [8] was inactive.

With `CN(C)c1cc(NC(=O)Nc2ccc(SC(F)(F)F)cc2)c2ccccc2n1`, the growth inhibition in test [1] and in test [4] was 100% (active) throughout. Further, the inhibition in test [2] is 22%; in test [3] it was -4%. Also, the result in test [5], in test [6], in test [7] and in test [8] was inactive.

For the compound `CCN(CCCN1CCCCC1)c1cc(C)nc(Nc2ccc(C(C)C)cc2)n1`, the results for the growth inhibition in test [1] and in test [4] were 51% (active) and 100% (active), respectively. For the same compound, the inhibition was 34% in test [2] and 2% in test [3]. Further, the result in test [5], in test [6], in test [7] and in test [8] was inactive.

In the case of `Cc1cccn2c(=O)c3cc(C(=O)NCCc4ccccc4)c(=N)n(CCCOC(C)C)c3nc12`, the growth inhibition in test [1] is 40%; in test [4] it was 101% (active). The inhibition was 19% in test [2] and -3% in test [3]. The outcome in test [5], in test [6], in test [7] and in test [8] was inactive.

As for `O=C(NC(=S)NCc1ccncc1)c1ccccc1`, the growth inhibition is -3% in test [1] and 94% (active) in test [4]. Also, the figures for the inhibition in test [2] and in test [3] were -7% and 1%, respectively. Besides, the outcome in test [5], in test [6], in test [7] and in test [8] was inactive.

For the compound `Cc1ccc(Cn2nc(Cl)c(N3CCNCC3)cc2=O)cc1NC(=O)Nc1ccc(-c2ccccc2)cc1`, the growth inhibition was 97% (active) in test [1] and 98% (active) in test [4]. Moreover, the inhibition in test [2] was 100% (active); in test [3] it was -5%. Further, the result in test [5], in test [6], in test [7] and in test [8] was inactive.

Consider `CCc1[nH]nc(C(=O)Nc2cccc(N3CCCC3)c2)c1C`, for which the growth inhibition was 52% (active) in test [1] and 81% (active) in test [4]. The values for the inhibition in test [2] and in test [3] were 15% and 1%, respectively. In addition, the result in test [5], in test [6], in test [7] and in test [8] was inactive.

In the case of `O=c1cc(NCCCNCc2sc(Br)nc2Br)[nH]c2ccccc12`, the values for the growth inhibition in test [1] and in test [4] were 44% and 92% (active), respectively. The results for the inhibition in test [2] and in test [3] were 1% and -2%, respectively. In addition, the outcome in test [5], in test [6], in test [7] and in test [8] was inactive.

As for `FC(F)(F)COc1ccc(CNCCCCCCNCc2ccc(OCC(F)(F)F)c3ccccc23)c2ccccc12`, the results for the growth inhibition in test [1] and in test [4] were 93% (active) and 102% (active), respectively. Further, the inhibition was 99% (active) in test [2] and 3% in test [3]. Besides, the result in test [5], in test [6], in test [7] and in test [8] was inactive.

With `Cc1ccc(C2(C)CC(C)(C)N(C(=O)COc3ccc4ccccc4c3)c3ccccc32)cc1` (configuration not stated), the growth inhibition was 98% (active) in test [1] and 100% (active) in test [4]. The inhibition was 0% in test [2] and -2% in test [3]. The outcome in test [5], in test [6], in test [7] and in test [8] was inactive.

For the compound `N#Cc1cccc(C(=O)Nc2ccc(-c3ccc(CN4CCCC4)cc3)cc2)c1`, the growth inhibition in test [1] is 32%; in test [4], 92% (active). Moreover, the inhibition was 38% in test [2] and -5% in test [3]. The result in test [5], in test [6], in test [7] and in test [8] was inactive.

`CC(C)COc1ccc(Cl)cc1Cc1ccc(-c2nc3ccc(F)cc3[nH]2)o1`: the figures for the growth inhibition in test [1] and in test [4] were 49% and 97% (active), respectively. Further, the values for the inhibition in test [2] and in test [3] were 35% and 6%, respectively. The result in test [5], in test [6], in test [7] and in test [8] was inactive.

Take `CC1(C)N=C(N)N=C(N)N1OCCCc1ccc(Cl)cc1Cl`: the growth inhibition in test [1] and in test [4] was 95% (active) throughout. Moreover, the figures for the inhibition in test [2] and in test [3] were 54% (active) and 0%, respectively. For the same compound, the result in test [5], in test [6], in test [7] and in test [8] was inactive.

Take `CCOc1cc(C(=O)Nc2ccccc2N2CCN(S(C)(=O)=O)CC2)cc(OCC)c1OCC`: the growth inhibition is 80% (active) in test [1] and 91% (active) in test [4]. Also, the figures for the inhibition in test [2] and in test [3] were -1% and -2%, respectively. For the same compound, the result in test [5], in test [6], in test [7] and in test [8] was inactive.

Consider `COc1cccc(N(CCCN2C(=O)c3cccc4cccc(c34)C2=O)C(=O)c2ccccc2C)c1`, for which the growth inhibition is 70% (active) in test [1] and 86% (active) in test [4]. The inhibition in test [2] was 20%; in test [3], -7%. For the same compound, the outcome in test [5], in test [6], in test [7] and in test [8] was inactive.

With `COc1cc(CCCOc2c(N)nc(N)nc2N)cc(OC)c1OC`, the growth inhibition in test [1] is 0%; in test [4] it was 88% (active). The inhibition in test [2] was 8%; in test [3], 2%. Moreover, the result in test [5], in test [6], in test [7] and in test [8] was inactive.

As for `O=C(NC1CCCCC1)c1csc(C2CCCN(C(=O)c3ccc(O)c(-c4cccc(C(F)(F)F)c4)c3)C2)n1` (configuration not stated), the growth inhibition in test [1] is 85% (active); in test [4] it was 96% (active). Moreover, the inhibition is 8% in test [2] and 5% in test [3]. Besides, the result in test [5], in test [6], in test [7] and in test [8] was inactive.
